Tested on in one experiment: not listed separately
Kind of experiment: small-molecule binders of probe aInhba, primary screen, biochemical, small-molecule microarray, 635/667 nm fluorescence (AID 1148).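 Also: score merges 667nm spot fluorescence with signal-to-noise for antibody binding to printed compounds.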 Conditions: higher = more signal.
The molecule `CO[C@H]1COC(=O)[C@@H](C)COC(=O)[C@H](COCc2ccccc2)NC(=O)CC=C[C@H]1C` returned a composite z-score of -0.203. The same measure, in the same setting: the result for `COc1cccc([C@H]2Oc3ccc(OC)cc3C(=NO[C@@H]3O[C@H](COC(C)=O)[C@@H](OC(C)=O)[C@H](OC(C)=O)[C@H]3OC(C)=O)[C@@H]2O)c1` reads -0.163; that for `CCOC(=O)[C@H](CC(C)C)NC(=O)CCC1CC(OC(=O)NCc2ccc3c(c2)OCO3)CC2(CCCC(COC(=O)NCc3cccc(C(F)(F)F)c3)O2)O1` (some centres not stated), 0.0184; that for `CCN1C(=O)[C@H]2[C@H]3[C@H](O)[C@H](O)CC(=NOCC(C)C)[C@@H]3CC[C@H]2C1=O`, 0.038.

Take `COC(=O)[C@H](C)NC(=O)CCC1CC(OC(=O)NCCc2ccc(F)cc2)CC2(CCCC(COC(=O)NCCC(C)C)O2)O1` (some centres not stated): the composite z-score is 0.0047. In turn, `C=CC[C@@H]1C=C[C@H](ON=C(C)CCN2CCc3nc(-c4ccccc4)c(-c4ccccc4)cc3C2)[C@@H](CO)O1` returned a composite z-score of -0.0719.

The target of the next experiment is Torsin-1A (Homo sapiens) (UniProt O14656). Kind of experiment: torsin A binders from cell lysate, primary screen, small-molecule microarray, wild-type, 635/667 nm (AID 1149). The following applies: COS7 hTOR1A-WT lysate, 635 nm fluorescence, higher = more signal.
Chain of Torsin-1A (Homo sapiens) (O14656 whole entry, looked up): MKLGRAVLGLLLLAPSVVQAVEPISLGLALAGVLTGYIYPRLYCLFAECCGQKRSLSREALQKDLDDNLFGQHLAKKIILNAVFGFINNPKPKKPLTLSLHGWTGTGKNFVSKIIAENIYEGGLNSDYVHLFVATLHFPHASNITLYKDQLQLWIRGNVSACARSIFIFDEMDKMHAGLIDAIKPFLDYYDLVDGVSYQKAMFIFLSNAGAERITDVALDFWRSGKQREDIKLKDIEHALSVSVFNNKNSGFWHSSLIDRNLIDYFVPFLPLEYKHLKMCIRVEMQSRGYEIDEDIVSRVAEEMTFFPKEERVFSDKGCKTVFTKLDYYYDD
With `CC(C)[C@@H](OCc1ccccc1)[C@H](C)C=NOC[C@@H](O)COCc1ccco1`, the composite z-score was -0.712. Same read-out and setting: with `CC(C)(C)N1C(=O)[C@H]2[C@H]3[C@H](O)C=CC(=O)[C@@H]3CC[C@H]2C1=O` the figure was 0.281.

The molecule `CCOC(=O)[C@H](CC(C)C)NC(=O)CCC1CC(OC(=O)NCc2cccc3ccccc23)CC2(CCCC(COC(=O)NCCOC)O2)O1` (some centres not stated) had a composite z-score of -0.114.

Regarding `Cc1ccc(S(=O)(=O)n2c3ccccc3c3nnc(C(=O)c4ccccc4)nc32)cc1`, the composite z-score was found to be 0.0855.

Molecule `CCN1C(=O)[C@H]2[C@H]3[C@H](O)[C@H](O)CC(=NOC[C@H]4O[C@H](c5ccccc5)C=C[C@@H]4Oc4ccc(OC)cc4)[C@@H]3CC[C@H]2C1=O` came in with a composite z-score of 0.66.

The molecule `Cc1cc2c(c(=O)o1)[C@@H](O)[C@H]1O[C@H]1C2=O` returned a composite z-score of 0.102. On the same count and under the same terms, with `C#CCCCON=C1C[C@@H](O)[C@@H](O)[C@@H]2[C@@H]3C(=O)N(c4cccc(Oc5ccccc5)c4)C(=O)[C@@H]3CC[C@H]12` the figure was 0.32; with `CC(CCN1CCc2nc(-c3ccccc3)c(-c3ccccc3)cc2C1)=NOC[C@@H](O)[C@H]1O[C@@H]2OC(C)(C)O[C@@H]2[C@H]1O`, 0.648; with `CC(CCN1CCc2nc(-c3ccccc3)c(-c3ccccc3)cc2C1)=NOC[C@@H](O)COCc1ccco1`, 1.15. Still for that read-out and setting: with `CSCC[C@@H]1NC(=O)CC=C[C@@H](C)COC(=O)[C@@H](C)COC1=O` the figure was 2.66; with `CC(=O)Nc1ccc([C@@H]2N[C@H](C(=O)O)CC[C@H]2C)cc1`, 0.746. On the same count and under the same terms, the result for `C#CCCCON=C1[C@H]2CCn3c(=O)n(-c4ccccc4)c(=O)n3[C@H]2[C@H](O)[C@@H]2O[C@H]12` reads 0.494; that for `COC(=O)[C@@H]1CC[C@H](C)[C@@H](c2ccc(C)cc2)N1C(=O)c1ccc(C=NOC[C@@H](C)[C@H](OCc2ccccc2)C(C)C)cc1`, 0.0707. `CCOC(=O)[C@H](Cc1ccccc1)NC(=O)CCC1CC(OC(=O)NCc2cccc3ccccc23)CC2(CCCC(COC(=O)NCCC(C)C)O2)O1` (some centres not stated) gave a composite z-score of 1.5. As for `C=CC[C@@H]1C=C[C@H](ON=C2[C@H]3CCn4c(=O)n(-c5ccccc5)c(=O)n4[C@H]3[C@H](O)[C@@H]3O[C@H]23)[C@@H](CO)O1`, the composite z-score was -0.207. On to `CCOC(=O)[C@H](CC(C)C)NC(=O)CCC1CC(OC(=O)NCc2cccc3ccccc23)CC2(CCCC(COC(=O)NCCOc3ccccc3)O2)O1` (some centres not stated), for which the composite z-score came to 0.236. On the same count and under the same terms, the result for `C[C@@H](c1ccccc1)N1C(=O)[C@H]2[C@H]3[C@H](O)[C@H](O)CC(=NOCc4ccccc4)[C@H]3CC[C@H]2C1=O` reads -0.0911. The same measure, in the same setting: the result for `CCCNC(=O)OC[C@H]1O[C@H](CCON=C(C)CCN2CCc3nc(CC)c(CC)cc3C2)C=C[C@@H]1Oc1ccc(OC)cc1` reads 0.686. Same read-out and setting: with `CCCNC(=O)OC[C@H]1O[C@H](CCON=C(C)C)C=C[C@@H]1Oc1ccc(OC)cc1` the figure was -0.0198; with `CC(=O)O[C@H]1C2=CO[C@H](C)[C@H]3[C@H]4C5=C([C@H](O)[C@H]6O[C@H]6C5=O)[C@H](OC4C)[C@@]23C(=O)[C@@H]2O[C@@H]21` (some centres not stated), -0.119.

The molecule `C=CC[C@@H]1C=C[C@H](ON=C[C@@H](C)[C@H](OCc2ccccc2)C(C)C)[C@@H](CO)O1` gave a composite z-score of -0.617. On the same count and under the same terms, the result for `COC(=O)CC=C[C@@H](C)[C@@H](C=NOC(C)CN1CCCc2nc(C)c(C)cc21)OC` (some centres not stated) reads 0.254. Same read-out and setting: the result for `CC(CCN1CCCCc2nc(C)c(C)cc21)=NOC[C@@H](C)[C@H](OCc1ccccc1)C(C)C` reads -1.62; that for `CON=C(C)CCC(=O)OC[C@H]1O[C@H](c2ccccc2)C=C[C@@H]1Oc1ccc(OC)cc1`, 0.0952.

`CON=CC[C@@H]1C=C[C@H](OC(C)=O)[C@@H](COC(C)=O)O1` had a composite z-score of 0.611. Still for that read-out and setting: the result for `Cn1c(=O)n2n(c1=O)[C@H]1[C@H](O)[C@@H]3O[C@@H]3C(=O)[C@H]1CC2` reads 0.961; that for `COc1ccc(COC(=O)NN=C2C[C@@H](O)[C@@H](O)[C@@H]3[C@@H]4C(=O)N(Cc5ccccc5)C(=O)[C@@H]4CC[C@H]23)cc1`, -0.429; that for `C#CCCCON=C1C[C@@H](O)[C@@H](O)[C@@H]2[C@@H]3C(=O)N(C(C)(C)C)C(=O)[C@@H]3CC[C@@H]12`, -0.196.

Molecule `C[C@@H](c1ccccc1)N1C(=O)[C@H]2[C@H]3[C@H](O)[C@H](O)CC(=NO[C@@H]4O[C@H](CO)[C@@H](O)[C@H](O)[C@H]4O)[C@H]3CC[C@H]2C1=O` registered a composite z-score of 0.225. On the same count and under the same terms, the result for `CCOC(=O)CCN1C(=O)[C@H]2[C@H]3[C@H](O)[C@H](O)CC(=NOCc4ccccc4)[C@H]3CC[C@H]2C1=O` reads -0.296; that for `CO[C@H]1COC(=O)[C@@H](C)COC(=O)[C@H](COCc2ccccc2)NC(=O)CC=C[C@H]1C`, 0.436. The same measure, in the same setting: the result for `COc1cccc([C@H]2Oc3ccc(OC)cc3C(=NO[C@@H]3O[C@H](COC(C)=O)[C@@H](OC(C)=O)[C@H](OC(C)=O)[C@H]3OC(C)=O)[C@@H]2O)c1` reads 0.29; that for `CCOC(=O)[C@H](CC(C)C)NC(=O)CCC1CC(OC(=O)NCc2ccc3c(c2)OCO3)CC2(CCCC(COC(=O)NCc3cccc(C(F)(F)F)c3)O2)O1` (some centres not stated), 0.175. The same measure, in the same setting: the result for `CCN1C(=O)[C@H]2[C@H]3[C@H](O)[C@H](O)CC(=NOCC(C)C)[C@@H]3CC[C@H]2C1=O` reads 0.729. For `COC(=O)[C@H](C)NC(=O)CCC1CC(OC(=O)NCCc2ccc(F)cc2)CC2(CCCC(COC(=O)NCCC(C)C)O2)O1` (some centres not stated), the composite z-score was -0.184. The molecule `C=CC[C@@H]1C=C[C@H](ON=C(C)CCN2CCc3nc(-c4ccccc4)c(-c4ccccc4)cc3C2)[C@@H](CO)O1` yielded a composite z-score of 0.593.
